Hits are enriched below; roughly 7.3% of the tested compounds scored in any of these assays.
FLuc modulator – counter-screen for miR-21 project: firefly luciferase inhibitors or activators. P08659. purified FLuc, Km substrates, luminescence inhibition. Potency, µM (highest dose often 57.5 µM), usual class: inhibitors. 360,000 compounds, 6.9% hits. AID 588342; further: nearly all actives have a fitted effect of over 55% in size
Target sequence (P08659 whole entry, looked up): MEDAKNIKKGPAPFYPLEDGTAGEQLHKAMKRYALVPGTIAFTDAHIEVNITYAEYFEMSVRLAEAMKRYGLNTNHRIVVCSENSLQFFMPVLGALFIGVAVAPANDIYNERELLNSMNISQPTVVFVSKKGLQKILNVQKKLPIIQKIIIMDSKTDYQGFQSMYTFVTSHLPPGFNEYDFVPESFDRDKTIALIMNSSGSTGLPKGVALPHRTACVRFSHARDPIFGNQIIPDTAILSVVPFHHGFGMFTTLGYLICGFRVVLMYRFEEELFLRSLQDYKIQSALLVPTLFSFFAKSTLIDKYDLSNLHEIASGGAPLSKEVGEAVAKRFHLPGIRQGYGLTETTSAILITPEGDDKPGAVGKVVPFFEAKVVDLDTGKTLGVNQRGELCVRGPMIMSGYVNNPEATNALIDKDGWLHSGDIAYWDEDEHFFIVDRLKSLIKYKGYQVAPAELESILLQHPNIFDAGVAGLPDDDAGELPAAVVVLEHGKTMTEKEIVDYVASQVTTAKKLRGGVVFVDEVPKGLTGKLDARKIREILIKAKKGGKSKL
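Purified P. pyralis luciferase (10nM final) with 10uM D-luciferin and 10uM ATP (Km levels) in 50mM Tris acetate pH 7.5, 10mM Mg acetate, 0.01% Tween-20, 0.05% BSA; qHTS 6-point titration, ~60 µM downward; luminescence read.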
SMN2 splice enh – increases expression of the SMN2 splice variant; 210,000 compounds, 2.8% hits; Potency, µM (titrated, usually from 46.1 µM), usual class: activators; AID 1458; HEK293 SMN2-luciferase splicing reporter, luminescence, 30-36 h; further: nearly all actives have a fitted effect of over 55% in size
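HEK293 cells carry an SMN2 […]–luciferase reporter in which exon 7 inclusion puts luciferase in frame. Cells were plated 10-12 h before compound addition, then incubated 30-36 h at 37C. ONE-Glo luminescence was read; sodium butyrate at 4.5 mM final served as control.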
NPC1 promoter act – activates the NPC1 promoter; Huh7 NPC1 promoter luciferase reporter, 24 h; Potency, µM (titrated, usually from 9.22 µM), actives largely listed as activators; 320,000 compounds, 2.4% hits; further: nearly all actives have a fitted effect of over 60% in size
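Huh7 cells stably carrying NPC1 promoter–luciferase, plated in Opti-MEM with 10% FBS for 2 h, were exposed to compound in DMSO for 24 h at 37 °C; luciferase reagent was added for 10 min and luminescence read.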
KinaseGlo FLuc – blocks Kinase-Glo luciferase, a counter-screen artifact; Q27757; Kinase-Glo luciferase, ATP luminescence, 8 min; Potency, µM (series often up to 38.3 µM), usual class: inhibitors; 200,000 compounds, 0.28% hits; further: nearly all actives have a fitted effect of over 60% in size
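Compound is pinned into ATP-containing buffer (10 uM ATP, imidazole pH 7.2, 7 mM MgCl2). Kinase-Glo luciferase reagent is then added. Light output is recorded following an 8-min room-temperature incubation.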
Rab9 prom act – activates the Rab9 promoter; Huh7 Rab9 promoter-luciferase reporter, luminescence, 24 h; Potency, µM (top dose mostly 9.22 µM), usual class: activators; 320,000 compounds, 2.8% hits; further: nearly all actives have a fitted effect of over 60% in size
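Luminescence read-out: Huh7 cells stably expressing Rab9-luciferase, treated 24 h with compound at 37 °C, then lysed with luciferase reagent for 10 min at ambient before reading.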
ELG1 genotox – inducers of genotoxicity in HEK293T ELG1-luciferase cells | HEK293T ELG1-luciferase reporter, luminescence, 16 h | Potency, µM (highest dose often 46 µM), actives largely listed as activators | 330,000 compounds, 1.3% hits | AID 504466; further: nearly all actives have a fitted effect of over 60% in size
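DMSO vehicle served as control against compound-treated ELG1-luciferase HEK293T cells; exposure lasted 16 hr at 37 °C and 5% CO2, followed by ONE-Glo luminescence detection after 30 min.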
Numbers stand for hits; n = inactive; u = inconclusive; x = not tested or not shown; [ ] = remark or other dose. The call rests on the fitted dose curve; in most records, active means well fitted curve in the direction sought with a large enough effect; inconclusive means small, poorly fitted or top-dose-only effect, or another doubt; inactive means no such curve, though single readings can be large; an effect the other way counts as inactive or inconclusive.

SMILES	FLuc modulator	SMN2 splice enh	NPC1 promoter act	KinaseGlo FLuc	Rab9 prom act	ELG1 genotox
O=C(/C=C/Nc1ccccc1F)c1cccs1	0.239µM	2µM	u	u	3.98µM	u
Cc1ccc(OCCSc2ncccn2)c(C)c1	2.13µM	3.16µM	0.631µM	n	0.501µM	u
COC(=O)c1cc(-c2ccccc2)n[nH]1	n	n	n	n	n	n
Cc1cccc2c1N(CCOc1ccc(C(C)(C)C)cc1)C(=O)C2=O	u	n	n	n	n	n
O=C(Nc1cnn(C23CC4CC(CC(C4)C2)C3)c1)c1cnn2cccnc12	2.13µM	x	0.562µM	n	0.447µM	u
Cn1c(CC(=O)Nc2ccccc2)nnc1SCC(=O)Nc1ccc(N2CCOCC2)cc1	12µM	x	n	x	n	u
COc1cccc(-c2nn(-c3ccccc3)cc2C(=O)NCC(=O)O)c1	9.5µM	n	n	n	n	n
Cc1ccc(-c2cc(C(=O)N3CCOCC3)c3ccccc3n2)o1	x	x	x	x	x	n
Cc1cc(OCC(=O)Nc2cccc(S(=O)(=O)N3CCCCC3)c2)ccc1Cl	6.7µM	x	n	x	n	n
O=C(NCc1ccc(Cl)cc1)c1n[nH]c([N+](=O)[O-])c1Cl	21.3µM	n	n	n	n	u
O=C(COc1ccc(Cl)cc1Cl)c1ccc[nH]1	16.9µM	x	u	x	u	u
COc1ccc2nc3oc(C(=O)N4CCCCC4)cc3cc2c1	6.7µM	14µM	3.2µM	n	2.8µM	15µM
COc1ccc(CCNC(=O)C2=C(C)C(=O)OC23CCCCC3)c(OC)c1OC	n	n	x	x	x	x
CCCc1nnc(NC(=O)CC(=O)Nc2ccccc2C(=O)O)s1	19µM	n	n	n	n	n
COc1ccc(/C=N/NC(=O)c2cccc(NC(=O)c3ccccc3Cl)c2)cc1OC	u	n	n	n	n	n
CCCc1cc(C(=O)Nc2ccc(C#N)cc2)no1	n	x	n	x	n	n
O=C(OC1CCc2ccccc2C1=O)c1ccccc1O (stereo not given)	12µM	n	n	n	n	n
O=C(O)C(C(=O)/C=C/c1ccco1)=C1SCCS1	u	n	n	n	n	n
CCC(C)NCC(=O)Nc1cc(S(=O)(=O)N(CC)c2ccccc2)ccc1Cl (stereo not given)	n	n	n	n	n	n
CCCn1c(N)c(C(=O)CSc2n[nH]c(-c3ccccc3F)n2)c(=O)n(C)c1=O	n	x	n	x	n	n
O=C(O)c1sccc1Oc1ccc(NS(=O)(=O)c2cccc(F)c2)cc1	n	x	n	x	n	n
Cc1nonc1C(=O)N/N=C/c1cccc(O)c1	12µM	n	n	8.91µM	n	n
O=C(O)c1ccccc1SCc1nc2ccccn2c1Br	u	n	n	n	n	n
Cn1c(=O)n(C)c2cc(S(=O)(=O)Nc3ccccc3)ccc21	n	x	n	n	n	n
CCC/C(O)=C1\C(=O)CC(c2ccccc2)CC1=NC (stereo not given)	n	n	x	n	x	x
SMILES	FLuc modulator	SMN2 splice enh	NPC1 promoter act	KinaseGlo FLuc	Rab9 prom act	ELG1 genotox
O=C(CSCc1ccc(F)cc1)Nc1nc2c(s1)CCCC2	n	n	n	n	n	n
Cc1cc(SCc2ccc(Cl)cc2Cl)nc(=O)[nH]1	n	x	n	x	n	n
Cc1ccc(CS(=O)(=O)c2ccccc2-c2nnc(-c3ccc(Cl)cc3)o2)cc1	n	n	n	n	n	n
Cc1ccccc1-c1nnc(C2CCN(S(=O)(=O)c3ccc(Cl)cc3)CC2)o1	n	n	x	x	x	x
CCCCN(C)CC(O)Cn1cc(/C=C/C(=O)c2ccc(OCC)cc2)c2ccccc21 (stereo not given)	17µM	n	n	x	n	n
Cc1c(/C=C/C(=O)c2ccc(Cl)s2)cnn1C	1.5µM	n	u	n	u	u
O=C(c1cccc(Cl)c1)N1CCN(C(=O)c2ccco2)CC1	n	n	n	n	n	n
CCOc1ccc(C(=O)NCCn2cc(SCC(=O)Nc3cc(C)on3)c3ccccc32)cc1	12µM	n	n	n	n	n
COC(=O)c1[nH]c2cc(OC)c(OC)cc2c1NC(=O)c1cccc(OC)c1	5.36µM	n	n	n	n	n
COc1ccc2c(=O)cc(-c3ccc(O)cc3)oc2c1	x	x	x	n	x	x
COc1cccc(C(=O)Nc2cccc(OCC(=O)O)c2)c1	23.9µM	n	n	n	n	n
COc1cccc(Cn2cnc3c(sc4nc(C)cc(C)c43)c2=O)c1	n	x	n	x	n	n
CSCCC(=O)N1CCCC(CO)(CCCc2ccccc2)C1 (stereo not given)	n	x	n	x	n	n
Cn1c(COc2ccc(C(=O)O)cc2)nc2ccccc21	n	x	n	x	n[1.84 µM]	n
CCCS/C(N)=N/N=C/c1ccccc1O	9.53µM	11.2µM	2.82µM	n	2.51µM	3.16µM
CCc1ccc(N2CCn3c2nc2c3c(=O)n(CCCc3ccccc3)c(=O)n2C)cc1	n	x	x	x	x	x
CCCCOC(=O)c1ccc(NC(=O)c2nn(C)cc2Br)cc1	21µM	n	n	n	n	n
CCOc1ccc(-c2csc(/C(C#N)=C\c3ccc(O)c([N+](=O)[O-])c3)n2)cc1	4.3µM	n	n	n	n	n
Cc1ccc(NC(=O)c2cccc(OCc3c(C)noc3C)c2)cc1	24µM	n	n	n	n	n
COc1ccc(NC(=O)O/N=C/c2ccccc2Cl)cc1	30µM	x	n	x	n	n
CCCCCc1ccc(-c2ccc(/C=C/C(=O)O)cc2)nc1	0.38µM	n	u	n	u	u
CCc1nnc(NC(=O)CCC(=O)Nc2ccccc2)s1	n	n	n	n	n	n
O=C(N/N=C\c1ccc2c(c1)OCO2)c1ccc(Cn2cc(Br)c([N+](=O)[O-])n2)o1	6µM	x	n	n	n	n
COc1ccc(N2C(=O)c3ccccc3S2(=O)=O)cc1	n	x	n	x	n	n
Cc1nn2c3c(cnc2c1-c1ccccc1)C(=O)CCC3	15µM	n	u	n	u	u
O=C(CSc1nnc(NC(=O)c2cccc(F)c2)s1)NCC1CCCO1 (stereo not given)	6µM	x	n	x	n	n
Cc1ccc(O)c(N=Cc2sc3ccccc3c2Cl)c1	1.5µM	n	n	n	n	n
Oc1ccccc1-c1cc(-c2ccc3c(c2)OCCO3)n[nH]1	0.34µM	3.2µM	0.5µM	n	0.71µM	0.37µM
COc1cc2nc(C3CCC3)n(NC(=O)C(OC(C)=O)c3ccccc3)c(=O)c2cc1OC (stereo not given)	n	n	n	n	n	n
